High-throughput results deposited in PubChem BioAssay by National Center for Advancing Translational Sciences (NCATS).
The list is not random: actives were taken first. Their share in the collection is about 10%.
HP1b binding inh – HP1-beta chromodomain-methylated histone interaction inhibition | AlphaScreen HP1-beta / biotin-H3K9me3 peptide binding | P83916 | AID 540317 | hit rate 0.56% among 390,000 | Potency, µM (doses to about 114 µM), without a hit: at the top dose activity change, negative = inhibition, most hits filed as inhibitors; further: nearly all actives have a fitted effect of over 70% in size
Target sequence (P83916 whole entry, looked up): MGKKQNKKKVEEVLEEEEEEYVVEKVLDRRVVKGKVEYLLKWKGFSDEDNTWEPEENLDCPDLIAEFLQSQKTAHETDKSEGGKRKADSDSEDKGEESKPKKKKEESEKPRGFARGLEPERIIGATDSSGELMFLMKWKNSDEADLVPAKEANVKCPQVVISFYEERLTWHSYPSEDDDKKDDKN
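HP1-beta protein (50 nM final) preincubated 30 min at room temperature with biotinylated H3(1-18)K9me3 peptide (50 nM) in PBS pH 7.4, 0.01% Tween-20, then compound added for 30 min. AlphaScreen streptavidin donor/nickel chelate acceptor beads (10 ug/mL final), 30 min dark, luminescence read.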
GLS inhibitor – inhibitors of human glutaminase (GLS); hit rate 0.21% among 410,000; GLS enzymatic activity, qHTS titration; O94925; Potency, µM (highest dose often 45.5 µM), without a hit: top-dose activity change, negative = inhibition, actives largely listed as inhibitors; further: on the % scale 0 is the no-effect control and ±100 the full control effect
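hKGA in 45 mM KH2PO4 pH 8.2, 0.02% Tween-20 with pin-transferred compounds; 1 mM L-glutamine (stock) plus glutamate oxidase/HRP/Amplex Red coupling added. Fluorescence read initially and after 30 min at RT.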
L3MBTL1 inh – blocks human L3MBTL1; hit rate 0.66% among 230,000; AID 485360; Q9Y468; Potency, µM (top dose mostly 57.1 µM), without a hit: at the top dose activity, negative = inhibition, most hits filed as inhibitors; AlphaScreen L3MBTL1–H3K9me1 peptide binding; further: on the % scale 0 is the no-effect control and ±100 the full control effect; nearly all actives have a fitted effect of over 60% in size
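Read-out is AlphaScreen signal from streptavidin donor and nickel chelate acceptor beads (10 ug/mL final each) bridging L3MBTL1 (50 nM) and biotinylated K9-monomethylated H3(1-15) peptide (75 nM), after 30 min compound exposure at room temperature.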
G9a block – G9a (human) methyltransferase inhibition. Potency, µM (titrated, usually from 102 µM), for inactives: at the highest dose activity, negative = inhibition, actives largely listed as inhibitors. hit rate 8.8% among 350,000. Q96KQ7. G9a H3K9 monomethylation, AlphaScreen, 2 h. AID 504332; further: on the % scale 0 is the no-effect control and ±100 the full control effect; nearly all actives have a fitted effect of over 75% in size
Target sequence (Q96KQ7 913-1193 limits assumed): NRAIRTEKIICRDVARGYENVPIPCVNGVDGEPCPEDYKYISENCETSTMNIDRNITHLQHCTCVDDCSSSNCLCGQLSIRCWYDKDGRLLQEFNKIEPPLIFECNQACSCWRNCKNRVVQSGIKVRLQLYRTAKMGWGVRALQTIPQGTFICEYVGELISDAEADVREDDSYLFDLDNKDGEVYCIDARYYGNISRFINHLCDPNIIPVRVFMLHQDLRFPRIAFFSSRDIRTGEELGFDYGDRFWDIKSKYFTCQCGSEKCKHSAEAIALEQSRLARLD
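Using a bead-based AlphaScreen, monomethylated H3K9 product from 2 h room-temperature reactions (G9a 20 nM, peptide 500 nM, SAM 20 uM) was detected with 0.5 ug/mL rabbit anti-H3K9me1 antibody.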
JMJD2A Tudor – inhibitors of human JMJD2A Tudor domain | O75164 | AlphaScreen JMJD2A-Tudor / H3K4me3 peptide binding | Potency, µM (highest dose often 114 µM), without a hit: at the highest dose activity change, negative = inhibition, hits mostly inhibitors | hit rate 4.4% among 390,000; further: on the % scale 0 is the no-effect control and ±100 the full control effect; nearly all actives have a fitted effect of over 50% in size
BAZ2B inh – blocks human BAZ2B; Potency, µM (doses to about 114 µM), for inactives: at the highest dose activity change, negative = inhibition, actives largely listed as inhibitors; AlphaScreen BAZ2B-H3K14Ac peptide displacement; hit rate 4.4% among 360,000; further: on the % scale 0 is the no-effect control and ±100 the full control effect; nearly all actives have a fitted effect of over 60% in size
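Protein-peptide AlphaScreen: BAZ2B 50 nM, b-H3K14Ac 50 nM, 1x PBS pH 7.4 + 0.01% Tween-20. Preincubation 30 min RT; cpd 30 min RT (top 110 uM); beads 20 min RT, light-protected.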
The depositor's hits bear a star; [ ] = remark or other dose. The call rests on the fitted dose curve; in most records, active means well fitted curve in the direction sought with a large enough effect; inconclusive means small, poorly fitted or top-dose-only effect, or another doubt; inactive means no such curve, though single readings can be large; an effect the other way counts as inactive or inconclusive. Potency means the concentration at half of the fitted maximal effect.

Screening COc1ccc(N/N=C(\C#N)C(=N)SCc2ccccc2)cc1 returned HP1b binding inh 27%, GLS inhibitor 6%, G9a block 28µM*, JMJD2A Tudor -30% and BAZ2B inh inconclusive.
COc1cc(/C=N/Nc2ccc(Cl)c(C(=O)O)c2)ccc1OC(=O)c1cccs1 was read as HP1b binding inh -7%, GLS inhibitor 40%, L3MBTL1 inh -6%, G9a block 25µM*, JMJD2A Tudor inconclusive and BAZ2B inh inconclusive.
Cc1[nH]c2ccccc2c1-c1csc(N)n1 was read as HP1b binding inh 5%, GLS inhibitor 19%, L3MBTL1 inh -11%, G9a block 79µM*, JMJD2A Tudor -32% and BAZ2B inh inconclusive.
For CCc1nnc(NC(=O)c2c(O)c3cccc4c3n(c2=O)CC4)s1 the results were G9a block -38%[12.7 µM] and BAZ2B inh 3%.
`O=C(NC1CCCCCC1)C1CCN(C(=O)N2CCOc3ccccc32)CC1` gave HP1b binding inh 39%, GLS inhibitor -3%, G9a block 6%[59 µM], JMJD2A Tudor -5% and BAZ2B inh 2%.
C=CCn1c(SCC(=O)NC2CCCCC2)nnc1-c1ccccn1 was read as HP1b binding inh 32%, GLS inhibitor -5%, G9a block 10%, JMJD2A Tudor -8% and BAZ2B inh 79µM*.
Nc1ccc2nc(CN3CCOCC3)[nH]c2c1 was read as HP1b binding inh 35%, GLS inhibitor 20%, G9a block inconclusive, JMJD2A Tudor inconclusive and BAZ2B inh 50µM*.
`COc1ccccc1NC(=O)C1=C(C)Nc2c(C(=O)Nc3ccc(F)cc3)cnn2C1c1ccc(Cl)cc1` (stereo not given) gave HP1b binding inh 14%, GLS inhibitor -8%, G9a block inconclusive, JMJD2A Tudor -29% and BAZ2B inh -4%[57.1 µM].
`COc1cc(/C=C2\C(=N)N3N=C(S(C)(=O)=O)SC3=NC2=O)ccc1OCCOc1ccccc1C` gave HP1b binding inh inconclusive, GLS inhibitor 71%, G9a block 25µM*, JMJD2A Tudor inconclusive and BAZ2B inh 56µM*.
`c1ccc(CN2CCN(c3ncccn3)CC2)cc1` gave HP1b binding inh -31%, GLS inhibitor 1%, L3MBTL1 inh 10%, G9a block 25µM*, JMJD2A Tudor 4.5µM* and BAZ2B inh inconclusive.
`CC[C@H](C)NC(=O)c1ccc(Cn2c(=S)[nH]c3c([nH]c4ccc(OC)cc43)c2=O)cc1` gave HP1b binding inh -1%, GLS inhibitor 1%, L3MBTL1 inh inconclusive, G9a block 56µM*, JMJD2A Tudor inconclusive and BAZ2B inh 71µM*.
Fc1ccccc1-c1n[nH]c(=S)n1/N=C/c1c[nH]c2ccccc12 was read as HP1b binding inh -3%, GLS inhibitor inconclusive, G9a block 0.71µM*, JMJD2A Tudor 35µM* and BAZ2B inh inconclusive.
For COc1cccc(CNC(=O)CCc2c(C)nn(-c3ccc(N4CCOCC4)nn3)c2C)c1 the results were HP1b binding inh 39%, GLS inhibitor -5%, G9a block 7%[59 µM], JMJD2A Tudor 2% and BAZ2B inh -32%.
CN1CCc2cc(NC(=O)Nc3cccnc3)ccc21 was read as G9a block 44%[12.7 µM].
For Cc1ccc(Cl)cc1N1CCN(C(=O)c2ccc3c(Cl)c4c(nc3c2)CCCC4)CC1 the results were HP1b binding inh 10%, GLS inhibitor 3%, G9a block -8%[59 µM], JMJD2A Tudor -18% and BAZ2B inh -21%.
COc1ccc(OCC(=O)Nc2ccccc2C(=O)OCc2cc(=O)n3nc(C)sc3n2)cc1 was read as HP1b binding inh 1%, GLS inhibitor 2%, G9a block 21%[59 µM], JMJD2A Tudor -8% and BAZ2B inh -10%.
